Results taken from PubChem BioAssay (NCATS).
Inconclusive results are not listed. Calls of active or inactive are those of the source. Unless noted, the call rests on the fitted dose curve. Numbered stars: 1 amine (or outer) side, 2 acyl side, 3 side chain; on linkers, the order of the positions; unused ones are H or OH. Bridge positions count the residues as written; N and C are the ends. Square brackets hold non-standard residues; d marks the D form. Peptide text beside a SMILES is read from it. * marks the point of attachment. X6 = NC1=N[C@@H](O)C[C@H]([C@H](N[*:1])C(=O)[*:2])N1; ΔAla(Z-3-ureido) = NC(=O)N/C=C(\N)C(=O)O; β3hOrn = NCCC[C@H](N)CC(=O)*; Dap = NC[C@H](N)C(=O)O

Columns and labels:
[1] = Primary qHTS for inhibitors of SARS-S pseudo-typed particle cell entry (AID 1479145); settings: SARS-S pseudotyped particle cell entry, luciferase reporter; series mostly up to 57.1 µM; further: nearly all actives have a fitted effect of over 45% in size; on activity change, negative = inhibition: on the % scale 0 is the no-effect control and ±100 the full control effect
[2] = Primary qHTS for Huh7 cytotoxicity: counterscreen for inhibitors of MERS-S pseudotyped particle cell entry (AID 1479147); settings: cell viability read-out; series mostly up to 57.1 µM; on activity change, negative = cytotoxicity: on the % scale 0 is the no-effect control and ±100 the full control effect
[3] = Primary qHTS for inhibitors of MERS-S pseudo-typed particle cell entry (AID 1479149); settings: MERS-S pseudotyped particle entry, luciferase; series mostly up to 57.1 µM; further: nearly all actives have a fitted effect of over 60% in size; on activity change, negative = inhibition: on the % scale 0 is the no-effect control and ±100 the full control effect
[4] = Primary qHTS for Vero E6 cytotoxicity: counterscreen for inhibitors of SARS-S pseudo-typed particle cell entry (AID 1479150); settings: cell viability; series mostly up to 57.1 µM
[5] = Cytotoxicity counterscreen for inhibitors of SARS-CoV-2 cell entry (AID 1645845); settings: cell viability (SARS-CoV-2 entry assay cells); series mostly up to 57.1 µM; further: nearly all actives have a fitted effect of over 50% in size; on activity change, negative = cytotoxicity: on the % scale 0 is the no-effect control and ±100 the full control effect
In short: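 ATP-content luminescence (ATPLite 1step, 15 min RT) read after 48 h compound exposure of Expi293F cells stably expressing human ACE2; normalized to cells-only wells and media-only wells.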

[6] = Primary qHTS to identify inhibitors of SARS-CoV-2 cell entry (AID 1645846); settings: SARS-CoV-2 pseudovirus cell entry assay, luminescence; activity change, negative = inhibition: at 57.1 µM (top of the series) unless noted; further: nearly all actives have a fitted effect of over 45% in size
In short: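 Inhibition of spike-mediated entry was scored in human ACE2-transfected Expi293F cells. Particles were MLV-pseudotyped with Wuhan-Hu-1 S carrying a 19-aa C-terminal deletion; signal was luciferase after two days, scaled between spike PP and fusion-protein-free PP.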

[7] = target: Glutathione peroxidase 1 (Homo sapiens) (UniProt P07203); assay: Primary qHTS Assay for Inhibitors of Recombinant Selenoprotein Glutathione Peroxidase 1 (GPX1) (AID 1845191; active means well fitted inhibition curve with a large enough effect; further: on the % scale 0 is the no-effect control and ±100 the full control effect; nearly all actives have a fitted effect of over 65% in size); settings: recombinant GPX1, GR-coupled NADPH fluorescence, 15 min; series mostly up to 48.8 µM
Glutathione peroxidase 1 (Homo sapiens), sequence (P07203 whole entry, looked up): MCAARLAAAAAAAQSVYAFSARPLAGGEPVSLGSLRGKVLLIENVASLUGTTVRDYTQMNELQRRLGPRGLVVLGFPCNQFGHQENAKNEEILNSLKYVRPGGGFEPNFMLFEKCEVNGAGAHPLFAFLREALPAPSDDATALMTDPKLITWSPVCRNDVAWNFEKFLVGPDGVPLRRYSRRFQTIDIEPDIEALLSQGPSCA
In short: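 NADPH consumption tracked by fluorescence at 340/450 nm between t=0 and t=15 min, room temperature. Final mix: 10 nM GPX1, 100 nM glutathione reductase, 1 mM GSH, 0.5 mM NADPH, 0.5 mM cumene hydroperoxide, 0.01% BSA; 30 min compound–enzyme preincubation.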

[8] = target: Phospholipid hydroperoxide glutathione peroxidase GPX4 (Homo sapiens) (UniProt P36969); assay: Primary qHTS Assay for Inhibitors of Recombinant Selenoprotein Glutathione Peroxidase 4 (GPX4) (AID 1845192; active means well fitted inhibition curve with a large enough effect; further: on the % scale 0 is the no-effect control and ±100 the full control effect; nearly all actives have a fitted effect of over 65% in size); settings: recombinant GPX4, GR-coupled NADPH fluorescence, 15 min; series mostly up to 50 µM
Phospholipid hydroperoxide glutathione peroxidase GPX4 (Homo sapiens), sequence (P36969 whole entry, looked up): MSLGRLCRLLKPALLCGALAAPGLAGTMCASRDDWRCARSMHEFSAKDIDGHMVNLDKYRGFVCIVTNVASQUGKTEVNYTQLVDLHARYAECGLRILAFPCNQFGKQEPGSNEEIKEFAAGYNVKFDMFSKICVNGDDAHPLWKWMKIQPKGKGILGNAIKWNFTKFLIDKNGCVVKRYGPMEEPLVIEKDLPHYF
In short: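 NADPH consumption followed by fluorescence at 340/450 nm, t=0 and after 15 min at room temperature. Reaction started with cumene hydroperoxide (0.5 mM final) after 30 min compound–GPX4 preincubation; final 200 nM GPX4, 100 nM GR, 1 mM GSH, 0.5 mM NADPH.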

CSCCNc1nc(SCCC(F)(F)F)nc2c1ncn2[C@@H]1O[C@H](COP(=O)(O)OP(=O)(O)C(Cl)(Cl)P(=O)(O)O)[C@@H](O)[C@H]1O
inactive: Potency [1] | Potency [2] | Potency [3] | Potency [4] | Potency [5]
-28.8%: activity change, negative = inhibition [6]

CO[C@H]1O[C@@H]2O[C@@]3(C)CC[C@H]4[C@H](C)CC[C@@H]([C@@H]1C)[C@@]24OO3
-7.86%: activity change, negative = inhibition [6]
inactive: Potency [1] | Potency [2] | Potency [3] | Potency [4] | Potency [5]

COC(=O)CCC[N+](C)(C)C
-38.5%: activity change, negative = inhibition [6]
inactive: Potency [1] | Potency [2] | Potency [3] | Potency [4] | Potency [5]

Cc1cc(-c2ccc(N=Nc3c(S(=O)(=O)O)cc4cc(S(=O)(=O)O)cc(N)c4c3O)c(C)c2)ccc1N=Nc1c(S(=O)(=O)O)cc2cc(S(=O)(=O)O)cc(N)c2c1O
inactive: Potency [1] | Potency [2] | Potency [3] | Potency [4] | Potency [5]
2.81%: activity change, negative = inhibition [6]

C[S+](CC[C@H](N)C(=O)O)C[C@H]1O[C@@H](n2cnc3c(N)ncnc32)[C@H](O)[C@H]1O (stereo not given in full)
inactive: Potency [1] | Potency [2] | Potency [3] | Potency [4] | Potency [5] | Potency [6]

COc1cc(O)c(C(=O)Nc2nc(C(=O)NCCN(C(C)C)C(C)C)cs2)cc1OC
inactive: Potency [1] | Potency [2] | Potency [3] | Potency [4] | Potency [5]
-17.9%: activity change, negative = inhibition [6]

Cn1c(=O)cc(N2CCC[C@@H](N)C2)n(Cc2cc(F)ccc2C#N)c1=O
-23.7%: activity change, negative = inhibition [6]
inactive: Potency [1] | Potency [2] | Potency [3] | Potency [4] | Potency [5]

Cc1cc2nc3c(=O)[nH]c(=O)nc-3n(C[C@@H](O)[C@@H](O)[C@@H](O)COP(=O)(O)O)c2cc1C
inactive: activity change, negative = inhibition [1] -30.5% [at 11.4 µM] | outcome [2] inactive [at 11.4 µM] | outcome [3] inactive [at 11.4 µM] | activity change, negative = cytotoxicity [4] 1.24% [at 11.4 µM] | activity change, negative = cytotoxicity [5] 3.55% [at 11.3 µM]
-22.9% [at 11.3 µM]: activity change, negative = inhibition [6]

Cc1cc(Nc2ncc(Cl)c(Nc3ccccc3S(=O)(=O)C(C)C)n2)c(OC(C)C)cc1C1CCNCC1
inactive: Potency [1] | Potency [2] | Potency [3] | Potency [4] | Potency [5]
-32%: activity change, negative = inhibition [6]

NCCC[C@H](N)CC(=O)N[C@H]1CNC(=O)[C@H]([C@H]2C[C@H](O)N=C(N)N2)NC(=O)/C(=C/NC(N)=O)NC(=O)[C@H](CO)NC(=O)[C@H](CO)NC1=O (β3hOrn-[Dap]SS[ΔAla(Z-3-ureido)][X6]; lactam 1-C)
inactive: Potency [1] | Potency [2] | Potency [3] | Potency [4] | Potency [5] | Potency [6]

OC[C@H]1OC(O)C[C@@H](O)[C@@H]1O (stereo not given in full)
inactive: Potency [1] | Potency [2] | Potency [3] | Potency [4] | Potency [5]
-11.1%: activity change, negative = inhibition [6]

C[C@@H](O)[C@H]1C(=O)N2C(C(=O)[O-])=C(SC3Cn4cnc[n+]4C3)[C@H](C)[C@H]12 (stereo not given in full)
-12.2% [at 11.3 µM]: activity change, negative = inhibition [6]
inactive: activity change, negative = inhibition [1] -18.9% [at 11.4 µM] | outcome [2] inactive [at 11.4 µM] | activity change, negative = inhibition [3] -3.17% [at 11.4 µM] | activity change, negative = cytotoxicity [4] 4.16% [at 11.4 µM] | outcome [5] inactive [at 11.3 µM]

Cn1nnc(-c2ccc(-c3ccc(N4C[C@@H](CO)OC4=O)cc3F)cn2)n1
inactive: Potency [1] | Potency [2] | Potency [3] | Potency [4] | Potency [5] | Potency [6]

CO[C@H]1/C=C\O[C@@]2(C)Oc3c(C)c(O)c4c(O)c(c5c(nc6cc(C)ccn65)c4c3C2=O)NC(=O)/C(C)=C\C=C/[C@H](C)[C@H](O)[C@@H](C)[C@@H](O)[C@@H](C)[C@H](OC(C)=O)[C@@H]1C
-25.8%: activity change, negative = inhibition [6]
inactive: Potency [1] | Potency [2] | Potency [3] | Potency [4] | Potency [5]

C[C@]12C=CC(=O)C=C1CC[C@@H]1[C@@H]2[C@@H](O)C[C@@]2(C)[C@H]1CC[C@]2(O)C(=O)COC(=O)c1cccc(S(=O)(=O)O)c1
inactive: Potency [1] | Potency [2] | Potency [3] | Potency [4] | Potency [5]
-5.05%: activity change, negative = inhibition [6]

COc1cc2c(cc1OC)[C@@H](Cc1cc(OC)c(OC)c(OC)c1)[N+](C)(CCCOC(=O)CC/C=C/CCC(=O)OCCC[N+]1(C)CCc3cc(OC)c(OC)cc3[C@H]1Cc1cc(OC)c(OC)c(OC)c1)CC2 (stereo not given in full)
inactive: Potency [1] | Potency [2] | Potency [3] | Potency [4] | Potency [5]
-24%: activity change, negative = inhibition [6]

OC[C@H]1O[C@@H](c2ccc(F)c(Cc3cc4ccccc4s3)c2)[C@H](O)[C@@H](O)[C@@H]1O
inactive: Potency [1] | Potency [2] | Potency [3] | Potency [4] | Potency [5]
-24.7%: activity change, negative = inhibition [6]

O=C(O)CCCN1CCC(O[C@@H](c2ccc(Cl)cc2)c2ccccn2)CC1
inactive: Potency [1] | Potency [2] | Potency [3] | Potency [4] | Potency [5]
-17.2%: activity change, negative = inhibition [6]

C=C1CC[C@H](O)C/C1=C\C=C1/CCC[C@]2(C)[C@@H]([C@H](C)CC[C@H](O)C(C)(C)O)CC[C@@H]12
inactive: Potency [1] | Potency [2] | Potency [3] | Potency [4] | Potency [5]
-14.2%: activity change, negative = inhibition [6]

COC(=S)NCCn1c([N+](=O)[O-])cnc1C
-22.7%: activity change, negative = inhibition [6]
inactive: Potency [1] | Potency [2] | Potency [3] | Potency [4] | Potency [5]

C#C[C@]1(O)CC[C@H]2[C@@H]3CCC4=C/C(=N/O)CC[C@@H]4[C@H]3CC[C@@]21CC
-1.12%: activity change, negative = inhibition [6]
inactive: Potency [1] | Potency [2] | Potency [3] | Potency [4] | Potency [5]

CC1(O)CCC(C(C)(C)O)CC1 (stereo not given)
inactive: Potency [1] | Potency [2] | Potency [3] | Potency [4] | Potency [5] | Potency [6]

O=C1C(c2[nH]c3ccc(S(=O)(=O)O)cc3c2O)=Nc2ccc(S(=O)(=O)O)cc21
inactive: Potency [1] | Potency [2] | Potency [3] | Potency [4] | Potency [5]
-23%: activity change, negative = inhibition [6]

COC(=O)N[C@H](C(=O)N1CCC[C@H]1C(=O)Nc1ccc([C@@H]2CC[C@@H](c3ccc(NC(=O)[C@@H]4CCCN4C(=O)[C@@H](NC(=O)OC)C(C)C)cc3)N2c2ccc(C(C)(C)C)cc2)cc1)C(C)C
inactive: Potency [1] | Potency [2] | Potency [3] | Potency [4] | Potency [5]
-22.9%: activity change, negative = inhibition [6]

COc1ccc(CC(C)(C)NC[C@H](O)c2cc(O)cc3c2OCC(=O)N3)cc1
2.79%: activity change, negative = inhibition [6]
inactive: Potency [1] | Potency [2] | Potency [3] | Potency [4] | Potency [5]

CS(=O)(=O)n1cc2c(n1)CN([C@H]1CO[C@H](c3cc(F)ccc3F)[C@@H](N)C1)C2
-25.8%: activity change, negative = inhibition [6]
inactive: Potency [1] | Potency [2] | Potency [3] | Potency [4] | Potency [5]

Cc1nc(NS(=O)(=O)c2ccc(N)cc2)nc(C)c1Br
inactive: Potency [1] | Potency [2] | Potency [3] | Potency [4] | Potency [5]
-21.5%: activity change, negative = inhibition [6]

CC(=O)CCC1C(=O)N(c2ccccc2)N(c2ccccc2)C1=O
-21%: activity change, negative = inhibition [6]
inactive: Potency [1] | Potency [2] | Potency [3] | Potency [4] | Potency [5]

CN(C)C=Nc1c(I)cc(I)c(CCC(=O)O)c1I
inactive: Potency [1] | Potency [2] | Potency [3] | Potency [4] | Potency [5]
-33.1%: activity change, negative = inhibition [6]

C[C@@H]1C[C@H]2[C@@H]3CCC4=CC(=O)C=C[C@]4(C)[C@@]3(F)[C@@H](O)C[C@]2(C)[C@@]1(O)C(=O)COP(=O)(O)O
inactive: outcome [1] inactive [at 11.4 µM] | outcome [2] inactive [at 11.4 µM] | outcome [3] inactive [at 11.4 µM] | outcome [4] inactive [at 11.4 µM] | outcome [5] inactive [at 11.3 µM] | outcome [6] inactive [at 11.3 µM]

CCC(=O)OCC(=O)[C@@]1(OC(=O)CC)[C@@H](C)C[C@H]2[C@@H]3CCC4=CC(=O)C=C[C@]4(C)[C@@]3(F)[C@@H](O)C[C@@]21C
inactive: Potency [1] | Potency [2] | Potency [3] | Potency [4] | Potency [5] | Potency [6]

O=C(O)C1CCc2cc(C3CCCCC3)c(Cl)cc21 (stereo not given)
-32.2%: activity change, negative = inhibition [6]
inactive: Potency [1] | Potency [2] | Potency [3] | Potency [4] | Potency [5]

CCCCOc1ccc(C[N+]2(C)C3CCC2CC(OC(=O)[C@H](CO)c2ccccc2)C3)cc1 (stereo not given in full)
-21.1%: activity change, negative = inhibition [6]
inactive: Potency [1] | Potency [2] | Potency [3] | Potency [4] | Potency [5] | Potency [7] | Potency [8]
